Our source for the Potency values is PubChem BioAssay (Tox21).

Experiment [1] is described as follows: A CellTox Green Cytotoxicity Assay to monitor cytotoxicity in HEK293 cells - 8 hour (AID 1224884). Note: nearly all actives have a fitted effect of over 35% in size. Note: potency is the fitted concentration of half-maximal effect. The method in brief: (§1)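 HEK293 cells, 600/well, were preincubated 5 hours and then exposed to compounds at 37 C for up to 40 hours. A cell-impermeant cyanine dye staining dead-cell DNA was read by fluorescence at 0, 8, 16, 24, 32 and 40 h time points.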
Experiment [2] can be described thus: qHTS RealTime-Glo MT Cell Viability Assay in HepG2 cells - 16 hour (AID 1224885). Note: nearly all actives have a fitted effect of over 50% in size. Note: potency is the fitted concentration of half-maximal effect. The procedure, abridged: (§2)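 HepG2 cells (600/well) were dispensed with RealTime-Glo reagents, incubated 5 h at 37 °C, then treated with compounds in DMSO for up to 40 h. Nonlytic NanoLuc luminescence reflecting viable cells was read at each stated time point.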
For orientation: Quantitative high-throughput screening tests each substance at several concentrations.

A short description of experiment [3]: qHTS RealTime-Glo MT Cell Viability Assay in HEK293 cells - 24 hour (AID 1224886). Note: nearly all actives have a fitted effect of over 50% in size. Note: potency is the fitted concentration of half-maximal effect. The procedure, abridged: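 HEK293 cells seeded with NanoLuc/prosubstrate reagent, rested 5 h at 37 C, then dosed and kept at 37 C up to 40 h. Nonlytic real-time luminescence from viable cells read at 0, 8, 16, 24, 32 and 40 h.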
Experiment [4] can be described thus: qHTS RealTime-Glo MT Cell Viability Assay in HepG2 cells - 0 hour (AID 1224889). Note: nearly all actives have a fitted effect of over 50% in size. The method in brief: as §2
The nature of experiment [5]: A CellTox Green Cytotoxicity Assay to monitor cytotoxicity in HepG2 cells - 8 hour (AID 1224890). Note: nearly all actives have a fitted effect of over 45% in size. Note: potency is the fitted concentration of half-maximal effect. The procedure, abridged:
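HepG2 cells, 600/well, preincubated 5 h with CellTox Green dye, then exposed to Tox21 compounds in DMSO at 37 C for up to 40 h. Dead-cell DNA fluorescence read at the indicated time point.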

The nature of experiment [6]: qHTS assay to identify small molecule antagonists of the estrogen receptor alpha (ER-alpha) signaling pathway using the BG1 cell line in the presence of 0.1 nM 17-beta-estradiol - cell viability counter screen (AID 1259241). Note: nearly all actives have a fitted effect of over 40% in size. The procedure, abridged:
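Cytotoxicity counter-screen: live-cell protease activity measured by fluorescence (30 min reagent step) in the same wells. Cells were VM7Luc4E2 with endogenous ER-alpha and ERE-driven luciferase, treated 22 hr at 37C alongside 0.1 nM 17beta-estradiol final.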

A short description of experiment [7]: qHTS assay to identify small molecule antagonists of the androgen receptor (AR) signaling pathway using the MDA cell line in the presence of 0.5 nM R1881 - cell viability counter screen (AID 1259242). Note: nearly all actives have a fitted effect of over 45% in size. Note: potency is the fitted concentration of half-maximal effect. The procedure, abridged: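 MDA-kb2 cells (MMTV-luciferase, AR/GR responsive) were treated with compounds plus 0.5 nM R1881 (final) for 16 hr at 37C, 0% CO2. Viability was then read in the same wells as live-cell protease fluorescence (CellTiter-Fluor, 30 min).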

A short description of experiment [8]: A CellTox Green Cytotoxicity Assay to monitor cytotoxicity in HEK293 cells - 16 hour (AID 1224888). Note: nearly all actives have a fitted effect of over 35% in size. The procedure, abridged:
as §1

A short description of experiment [9]: qHTS RealTime-Glo MT Cell Viability Assay in HEK293 cells - 8 hour (AID 1224887). Note: top concentration of the series differs between compounds; nearly all actives have a fitted effect of over 50% in size. The procedure, abridged:
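600 cells/well were plated with the nonlytic NanoLuc/prosubstrate reagent, pre-incubated 5 h, then given 23 nL of compound in DMSO. Incubation at 37 C for 40 h, with luminescence from viable-cell-reduced substrate read repeatedly from 0 h.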

Experiment [10] has as its target Androgen receptor (Homo sapiens) (UniProt P10275). Description: qHTS assay to identify small molecule antagonists of the androgen receptor (AR) signaling pathway using the MDA cell line in the presence of 0.5 nM R1881 (AID 1259243). Note: nearly all actives have a fitted effect of over 50% in size. The text has this:
U.S. Tox21 Program National Center for Advancing Translational Sciences [NCATS] NIH Chemical Genomics Center [NCGC] U.S. Environmental Protection Agency [EPA] National Institutes of Environmental Health Sciences [NIEHS] National Toxicology Program [NTP] U.S. Food and Drug Administration [FDA] Tox21 Assay Overview: Androgen receptor (AR) is an important member of the nuclear receptor family. Its signaling plays a critical role in AR-dependent prostate cancer and other androgen related diseases. Considerable attention has been given in the past decades to develop methods to study and screen for the environmental chemicals that have the potential to interfere with metabolic homeostasis, reproduction, developmental and behavioral functions. Therefore AR binding assay for screening androgen antagonists can be used to identify potential endocrine disruptors. MDA-kb2 cells (from ATCC, deposited by Wilson et al.) were used to screen for AR inhibitors against Tox21 compound libraries. These cells are human breast carcinoma cells that were stably transfected with a luciferase reporter gene under control of the MMTV promoter that contains response elements for both androgen receptor (AR) and glucocorticoid receptor (GR). The current screening for identification of AR inhibitors against Tox21 libraries used lower concentration (0.5 nM) of R1881 as a stimulator.
Tox21 Assay Protocol Summary: MDA-kb2 cells (cells cultured without CO2) were dispensed at 3,000 cells/well in 4 uL of culture medium into white wall/solid-bottom 1536-well plates (Corning Life Sciences, Corning, NY) using a Multidrop Combi (ThermoFisher Scientific, Waltham, MA) dispenser. […] For luciferase reporter gene assay, 4 uL of ONE-Glo reagent (Promega Corporation, Madison, WI) was added to each well using the FRD and after 30 min incubation at room temperature luminescence intensity was measured using ViewLux plate reader (PerkinElmer, Shelton, CT).

Several values for one entry are separate records, joined by “and”; a condition that tells them apart may be missing. Identical values can stand only once. Results filed as inconclusive are left out. A structure can be active in one record and inactive in another. Activity calls are given as the source filed them. Calls come from the whole dose curve; as a rule, active = well fitted curve in the direction sought with a large enough effect in the repeat runs; inconclusive = weak or mixed curves; inactive = no such curve, though single readings can be large; an effect the other way counts as inactive or inconclusive.

Chain of Androgen receptor (Homo sapiens) (P10275 whole entry, looked up): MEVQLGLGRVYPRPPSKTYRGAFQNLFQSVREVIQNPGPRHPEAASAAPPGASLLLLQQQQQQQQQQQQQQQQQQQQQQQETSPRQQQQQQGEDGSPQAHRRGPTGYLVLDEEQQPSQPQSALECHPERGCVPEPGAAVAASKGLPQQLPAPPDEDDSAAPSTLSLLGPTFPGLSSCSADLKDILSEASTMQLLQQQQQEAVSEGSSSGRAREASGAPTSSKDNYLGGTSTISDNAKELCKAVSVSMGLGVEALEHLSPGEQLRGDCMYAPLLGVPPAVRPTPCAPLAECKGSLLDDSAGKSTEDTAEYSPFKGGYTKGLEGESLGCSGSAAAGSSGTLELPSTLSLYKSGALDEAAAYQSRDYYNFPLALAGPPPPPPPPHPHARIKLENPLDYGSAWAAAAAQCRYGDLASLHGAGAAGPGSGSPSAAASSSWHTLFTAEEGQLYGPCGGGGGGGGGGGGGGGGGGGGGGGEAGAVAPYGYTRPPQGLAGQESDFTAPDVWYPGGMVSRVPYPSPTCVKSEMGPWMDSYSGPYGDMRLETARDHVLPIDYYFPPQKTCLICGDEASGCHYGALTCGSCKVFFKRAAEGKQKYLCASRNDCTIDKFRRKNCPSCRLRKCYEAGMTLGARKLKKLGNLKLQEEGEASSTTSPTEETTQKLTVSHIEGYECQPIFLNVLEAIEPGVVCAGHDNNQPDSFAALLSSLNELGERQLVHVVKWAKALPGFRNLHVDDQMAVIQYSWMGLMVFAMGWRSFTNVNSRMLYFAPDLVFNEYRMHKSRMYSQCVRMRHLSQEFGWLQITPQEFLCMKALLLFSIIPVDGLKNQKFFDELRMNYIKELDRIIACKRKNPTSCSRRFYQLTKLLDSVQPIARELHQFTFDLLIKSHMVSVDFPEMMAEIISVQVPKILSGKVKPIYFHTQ

As to `CCCC[n+]1ccc(C)cc1`, the Potency result in experiment [1] is “inactive and 21.8 µM (active)”; in experiment [3] it was 43.4 µM (active) and inactive. For the same molecule, the Potency entry in experiment [2], in experiment [4], in [5], in experiment [6] and in [7] was “inactive” throughout.
For `CCCC[n+]1ccccc1`, the Potency result in experiment [1], in experiment [2], in experiment [3], in experiment [8], in experiment [4] and in experiment [5] was “inactive” throughout. Also, the Potency result in experiment [6] and in experiment [7] was “inactive” each time.
`Cc1cc(-c2ccc(N)c(C)c2)ccc1N`: the Potency entry in experiment [1], in experiment [2], in experiment [3], in [8], in experiment [4] and in [5] was “inactive” in each case. The Potency result in experiment [6] and in [7] was “inactive” in each case.
In the case of `CCCC[N+]1(C)CCCC1`, the Potency entry in experiment [1], in experiment [2], in [3], in experiment [8], in [4] and in [5] was “inactive” each time. Also, the Potency result in [6] and in experiment [7] was “inactive” throughout.
Consider `CCCCCC[n+]1ccccc1`, for which the Potency entry in experiment [1], in [2], in experiment [3], in experiment [8], in experiment [4] and in [5] was “inactive” throughout. For the same molecule, the Potency entry in [6] and in experiment [7] was “inactive” in each case.
In the case of `O=[N+]([O-])c1ccccc1O`, the Potency result in [1], in [2], in experiment [3], in experiment [8], in experiment [4] and in experiment [5] was “inactive” throughout. Also, the Potency result in [6] and in [7] was “inactive” each time.
As for `CCOP(=S)(OCC)Oc1ccc2c(C)c(Cl)c(=O)oc2c1`, the Potency result in experiment [1], in [2], in [8], in experiment [4], in [5] and in experiment [6] was “inactive” each time. Also, in [7], the Potency entry was “inactive”. The Potency in experiment [3] is 14 µM (active) and 43.6 µM (active) and inactive.
Consider `CCCn1cc[n+](C)c1`, for which the Potency result in experiment [1], in [2], in experiment [3], in experiment [8], in [4] and in [5] was “inactive” each time. Further, the Potency entry in experiment [6] and in [7] was “inactive” each time.
`Nc1ccc(Cl)cc1`: the Potency entry in experiment [1], in [2], in [3], in experiment [8], in experiment [4] and in [5] was “inactive” in each case. Further, the Potency result in [6] and in experiment [7] was “inactive” throughout.
`O=C(O)c1ccccc1O`: the Potency result in experiment [1], in experiment [2], in [3], in experiment [8], in [4] and in experiment [5] was “inactive” each time. In addition, the Potency entry in [6] and in [7] was “inactive” throughout.
`CCCCCCCCCCCCCC[P+](CCCCCC)(CCCCCC)CCCCCC`: the Potency in experiment [1] was 19.6 µM (active) and 22.1 µM (active) and inactive; in experiment [2], 13.9 µM (active) and 19.7 µM (active) and inactive; in experiment [3] it was 5.52 µM (active) and 6.22 µM (active) and 3.46 µM (active); in [5], 19.6 µM (active) and 22.1 µM (active) and inactive; in experiment [7], 9.73 µM (active) and 13.8 µM (active). The Potency result in experiment [4] was “inactive”.
In the case of `O=C(O)CC(O)(CC(=O)O)C(=O)O`, the Potency result in experiment [1], in experiment [2], in [3], in [8], in [4] and in [5] was “inactive” in each case. The Potency entry in [6] and in [7] was “inactive” each time.
For `CC[N+](CC)(CC)CC`, the Potency result in experiment [1], in experiment [2], in experiment [3], in [8], in [4] and in experiment [5] was “inactive” in each case. In addition, the Potency entry in [6] and in experiment [7] was “inactive” each time.
Consider `CC[N+]1(C)CCCC1`, for which the Potency entry in [1], in experiment [2], in experiment [8], in experiment [4], in experiment [5] and in [6] was “inactive” throughout. In [7], the Potency result is “inactive”. Besides, the Potency entry in experiment [3] is “inactive and 24.6 µM (active)”.
Take `CCNc1nc(Cl)nc(NCC)n1`: the Potency result in experiment [1], in experiment [2], in experiment [3], in [8], in experiment [4] and in experiment [5] was “inactive” each time. For the same molecule, the Potency result in experiment [6] and in experiment [7] was “inactive” in each case.
As for `CCC(=O)C(CC(C)N(C)C)(c1ccccc1)c1ccccc1` (centres undefined), the Potency entry in experiment [1], in experiment [2], in experiment [9], in [8], in experiment [4] and in [5] was “inactive” in each case. For the same molecule, the Potency entry in experiment [6], in [7] and in experiment [10] was “inactive” in each case.
With `Nc1ccccc1`, the Potency result in experiment [1], in [2], in [3], in experiment [8], in experiment [4] and in experiment [5] was “inactive” throughout. Besides, the Potency result in [6] and in [7] was “inactive” each time.
